Source: PubChem BioAssay
This is a sample that favours compounds with a hit; in the whole collection about 2.4% have one here.
HepG2 tox-1 – HepG2 cytotoxicity, counter-screen for TGF-b inhibitors; HepG2 CAGA-GFP viability, ATP luminescence, 18 h; Potency, µM (highest dose often 46.1 µM), without a hit: at the highest dose activity change, negative = cytotoxicity, hits mostly cytotoxic; 410,000 compounds, 0.76% hits; AID 588856
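HepG2 CAGA-GFP cells (1000/well, DMEM with 1% FBS) received compound, then TGF-beta at 500 pg/mL final, and were incubated 18 hours at 37 degrees C. Viability was read by CellTiter-Glo luminescence. Media-only wells were set as complete cell-killing and DMSO as no toxicity.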
TGFb SMAD3 inh – inhibitors of TGF-b signaling | HepG2 CAGA-GFP TGF-b/SMAD3 reporter, GFP fluorescence, 18 h; TGF-beta stimulated, 500 pg/mL final | Potency, µM (series often up to 46.1 µM), without a hit: top-dose activity, negative = inhibition, most hits filed as inhibitors | 410,000 compounds, 1.2% hits | AID 588855; further: on the % scale 0 is the no-effect control and ±100 the full control effect; nearly all actives have a fitted effect of over 65% in size
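HEPG2 CAGA-GFP cells (1000/well, DMEM with 1% FBS) were pre-incubated 2 h at 37 degrees C, given compound by pin tool, then stimulated with TGF-beta at 500 pg/mL final for 18 h before per-cell GFP fluorescence imaging.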
Anesthetic bind – candidate novel general anesthetic via apoferritin binding. P02791. Potency, µM (top dose mostly 77.5 µM), without a hit: at the highest dose activity change, negative = displacement, actives largely listed as inhibitors. 350,000 compounds, 0.074% hits. apoferritin/1-aminoanthracene competitive binding, fluorescence. AID 485281; further: on the % scale 0 is the no-effect control and ±100 the full control effect; nearly all actives have a fitted effect of over 20% in size
Target sequence (P02791 2-175 limits assumed): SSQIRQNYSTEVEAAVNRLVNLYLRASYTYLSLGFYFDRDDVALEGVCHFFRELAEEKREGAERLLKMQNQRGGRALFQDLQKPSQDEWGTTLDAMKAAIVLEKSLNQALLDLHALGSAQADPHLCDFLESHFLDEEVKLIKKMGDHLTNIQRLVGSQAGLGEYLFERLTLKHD
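Steps: apoferritin (10 uM) was premixed with half-saturated 1-AMA in PBS, compounds were pin-transferred, plates stood 10 min at room temperature, fluorescence was read at 380/535 nm, and curves were fitted with a Hill equation.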
ATXN2 expr inh – reduces ATXN2 reporter expression in HEK-293 cells; HEK-293 ATXN2-luciferase reporter, luminescence, 24 h; Potency, µM (doses to about 57 µM), for inactives: top-dose activity change, negative = inhibition, most hits filed as inhibitors; 360,000 compounds, 0.72% hits; further: on the % scale 0 is the no-effect control and ±100 the full control effect; nearly all actives have a fitted effect of over 55% in size
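qHTS (up to 57 uM final) was run with 24 h compound exposure of reporter cells at 37 °C. Each well was multiplexed: SteadyGlo luminescence measured ATXN2-luciferase expression after a fluorogenic Gly-Phe-AFC viability readout (25 uM final).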
S2 tox – viability counter-screen for ATXN expression inhibitors | S2 cells (HEK-293 line with an ATXN2-luciferase reporter) viability, CellTiter-Fluor protease fluorescence, 24 h | Potency, µM (highest dose often 56.7 µM), usual class: cytotoxic | 400,000 compounds, 0.49% hits | AID 651635; further: nearly all actives have a fitted effect of over 40% in size
TGFb confirm – TGF-b pathway inhibition, cherry-pick retest. shares compounds with TGFb SMAD3 inh. HepG2 CAGA-GFP TGF-b reporter, GFP fluorescence, 18 h; cells stimulated with TGF-beta, 500 pg/mL. Potency, µM (series often up to 46.1 µM), for the others: top-dose activity, negative = inhibition, usual class: inhibitors. 1,600 compounds, 63% hits. AID 720534; further: on the % scale 0 is the no-effect control and ±100 the full control effect; nearly all actives have a fitted effect of over 65% in size
HepG2 tox-2 – HepG2 cytotoxicity, TGF-b inhibitor counterscreen; shares compounds with TGFb SMAD3 inh; Potency, µM (doses to about 46.1 µM), for the others: top-dose activity, negative = cytotoxicity, hits mostly inhibitors; 1,600 compounds, 27% hits; AID 720535; HepG2 CAGA-GFP viability, ATP luminescence, 18 h; cells stimulated with TGF-beta, 500 pg/mL; further: on the % scale 0 is the no-effect control and ±100 the full control effect; nearly all actives have a fitted effect of over 70% in size
TGFb CCL64 inh – orthogonal confirmation of TGF-b inhibitors in CCL64 cells. shares compounds with TGFb SMAD3 inh. CCL64 CAGA-GFP reporter, TGF-b stimulated, GFP fluorescence, 18 h. Potency, µM (titrated, usually from 46.1 µM), for the others: at the top dose activity, negative = inhibition, actives largely listed as inhibitors. 1,600 compounds, 41% hits; further: nearly all actives have a fitted effect of over 65% in size
TGFb COP inh – TGF-b inhibition validated with COP promoter | HepG2 COP-GFP TGF-b reporter, GFP fluorescence, 18 h; cells stimulated by added recombinant TGF-beta | 1,600 compounds, 3% hits | Potency, µM (top dose mostly 46.1 µM), for inactives: at the top dose activity, negative = inhibition, actives largely listed as inhibitors | shares compounds with TGFb SMAD3 inh; further: nearly all actives have a fitted effect of over 70% in size
Active calls of the source: *; i = inactive; ? = inconclusive; · = no result shown; [ ] = another dose, or the depositor's remark. The call rests on the fitted dose curve; in most records, active means well fitted curve in the direction sought with a large enough effect; inconclusive means small, poorly fitted or top-dose-only effect, or another doubt; inactive means no such curve, though single readings can be large; an effect the other way counts as inactive or inconclusive. Potency means the concentration at half of the fitted maximal effect.

SMILES	HepG2 tox-1	TGFb SMAD3 inh	Anesthetic bind	ATXN2 expr inh	S2 tox	TGFb confirm	HepG2 tox-2	TGFb CCL64 inh	TGFb COP inh
COc1ccc(-c2[nH]ncc2CN2CCCC(C(=O)c3ccc(OC)cc3OC)C2)cc1 (stereo not given)	0%	-3%	-18%	·	i	·	·	·	·
COc1ccc(-c2cc(C(=O)N(C)CC(=O)Nc3cccc(F)c3)c3ccccc3n2)cc1	-11%	?	·	-10%	?	18µM*	?	?	82%
COc1cc(Br)c(C[N+]2(CCOCCC3CCC4CC3C4(C)C)CCOCC2)cc1OC (stereo not given)	·	·	·	·	i	·	·	·	·
O=C1CS(=O)(=O)N(Cc2ccccc2F)c2ccc(Br)cc21	-24%	13µM*	·	4%	i	?	?	?	38%
COc1ccc2[nH]c3c(c2c1)CCN1C(=O)C(CC(=O)NCC24CC5CC(CC(C5)C2)C4)C[C@H](C(=O)N2CCOCC2)[C@@]31CCC1CCCC1 (stereo not given in full)	12%	11µM*	·	8%	i	4.6µM*	-22%	5.8µM*	19%
COc1ccc(-c2c(C(F)(F)F)[nH]n3c(=O)cc(-c4ccccc4)nc23)cc1	-62%	?	2%	-4%	·	16µM*	16µM*	8.2µM*	34%
Oc1ccc(Br)cc1-c1cc(-c2ccccc2Cl)[nH]n1	-22%	-29%	-7%	4%	i	·	·	·	·
Cc1ccc2nc(SCC(=O)Nc3cc(C(F)(F)F)ccc3N3CCOCC3)[nH]c2c1	-20%	10µM*	-3%	-20%	?	1.8µM*	-9%	0.73µM*	-19%
Cc1oc(-c2ccccc2NC(=O)c2cccnc2)nc1CNC(=O)C1CCCCCN1C (stereo not given)	·	·	·	·	i	·	·	·	·
Oc1ccc(C[C@H]2CNC(=S)N2C[C@H]2CCCN2C[C@H](Cc2ccccc2)N2C[C@H](Cc3ccc(O)cc3)N(CC3CCCCCC3)C2=S)cc1	-112%	7.1µM*	·	0%	20µM*	23µM*	?	13µM*	51%
CCOC(=O)c1cc(C)n(CC2CCC(C(=O)Nc3ccc(OCC)cc3)CC2)c1C (stereo not given)	-17%	?	2%	·	·	·	·	·	·
O=C(NCc1ccc2c(c1)OCO2)c1cc([N+](=O)[O-])ccc1N1CCCCC1	-1%	?	-21%	-17%	?	?	-5%	?	4%
Cc1ccc(NC(=O)C(C)c2ccc(-c3ccccc3)c(F)c2)cc1 (stereo not given)	-33%	10µM*	-17%	-26%	i	-10%	-13%	0%	-2%
Cc1c(C(=O)Oc2cccc3cccnc23)cccc1[N+](=O)[O-]	-42%	?	-21%	-26%	i	-10%	0%	?	-12%
CCN(CCCNC(=O)c1cc2cc3cc(OC)ccc3nc2s1)c1cccc(C)c1	-25%	?	-22%	10%	?	·	·	·	·
Cc1cccc(C)c1-n1nnnc1C(c1cccs1)N1CCN(C/C=C/c2ccccc2)CC1 (stereo not given)	-29%	?	·	-13%	i	?	-17%	21µM*	7%
CC(C)(C)c1ccc2c(S(=O)(=O)O)c(C(C)(C)C)ccc2c1	·	·	·	·	i	·	·	·	·
OC(CBr)C[n+]1cc(Br)cc2ccccc21 (stereo not given)	-12%	-2%	·	·	·	·	·	·	·
O=C(Nc1ccc([N+](=O)[O-])cc1)Nc1ccc(OC(F)F)c(Cl)c1	13µM*	4.5µM*	-2%	13µM*	·	13µM*	5.8µM*	3.7µM*	?
O=S(=O)(Nc1cc(Cl)ccc1-n1cncn1)c1cc(Br)ccc1Br	-42%	10µM*	·	?	?	21µM*	?	21µM*	41%
CCN(CC)C(=O)[C@H]1C[C@H](CC(=O)NCc2cccc(C(F)(F)F)c2)C(=O)N2CCc3c([nH]c4cc(CCC(=O)N(C)C)ccc34)[C@]12C	-3%	-24%	·	-3%	?	·	·	·	·
COc1ccc(CN2CCC(n3cc(C(=O)N4CCCC4)nn3)CC2)c(OC)c1C	·	·	·	·	i	·	·	·	·
COc1c(C)cc(C(O)c2ncc(-c3ccccc3C(F)(F)F)[nH]2)cc1C (stereo not given)	-7%	-19%	·	-17%	i	·	·	·	·
CCOC(=O)c1c(NC(=O)CN2CCCCC2)sc2c1CCN(C(=O)OCC)C2	-9%	11µM*	?	-29%	?	13µM*	?	18µM*	26%
O=C1OC2(c3ccccc31)c1cc(Br)c(O)c(Br)c1Oc1c2cc(Br)c(O)c1Br	·	·	·	-2%	i	·	·	·	·
SMILES	HepG2 tox-1	TGFb SMAD3 inh	Anesthetic bind	ATXN2 expr inh	S2 tox	TGFb confirm	HepG2 tox-2	TGFb CCL64 inh	TGFb COP inh
CC1(C)CC(=O)C=C(NC2=CC3OC(c4ccccc4)OCC3OC2=O)C1 (stereo not given)	-38%	8.9µM*	-2%	-3%	?	23µM*	16µM*	6.5µM*	24%
Cc1ccccc1C(=O)c1ccc(Nc2ccc(Br)cc2N)cc1Cl	·	·	·	-15%	·	·	·	·	·
CCCCN(CC)CCNC(=O)c1ccc2c(Cl)c3c(nc2c1)CCC3	-39%	12%	-15%	-35%	i	·	·	·	·
COc1cccc(Nc2nc(N)nc(CCl)n2)c1	-40%	?	-10%	?	?	·	·	·	·
O=C1C(Nc2ccccc2)=C/C(=N/S(=O)(=O)c2cccs2)c2ccccc21	3.5µM*	4µM*	-4%	7.9µM*	·	2.6µM*	2.6µM*	3.3µM*	?
CC(C)CO/N=C1/C[C@@H](O)[C@@H](O)[C@@H]2[C@H]3C(=O)N(c4ccc(F)cc4F)C(=O)[C@@H]3CC[C@@H]12	·	·	-13%[15.3 µM]	·	·	·	·	·	·
O=C(CN(C(=O)CCC(=O)Nc1ccccn1)c1ccc(F)cc1)NCc1ccc(F)cc1	-36%	6%	2%	-7%	i	·	·	·	·
COc1ccc(C2c3ccc4ccccc4c3Oc3ncn(CCO)c(=N)c32)cc1 (stereo not given)	-11%	0%	6%	?	?	·	·	·	·
